Laboratory results: PubChem BioAssay
Active and inactive are the calls of the source.

Tests used:
[1] = A549 cell viability effects, profiling panel, calcein-AM fluorescence, 48 h, basal (AID 1162); settings: higher = more signal
[2] = adipocyte viability effects, profiling panel, cell-based, 3T3-L1 adipocytes, calcein-AM fluorescence, 48 h, basal (AID 1163); settings: 3T3-L1 adipocytes viability, higher = more signal
[3] = HepG2 cell viability effects, profiling panel, calcein-AM fluorescence, 48 h, basal (AID 1164); settings: higher = more signal
[4] = MM1S cell viability effects, profiling panel, calcein-AM fluorescence, 48 h, basal (AID 1165); settings: higher = more signal;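 note: viability of MM1S multiple myeloma cells under basal unstimulated conditions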
[5] = basal RPMI8226 viability, no added stimulus, profiling panel, cell-based, calcein-AM fluorescence, 48 h, PK04 Diversity Set (AID 1166); settings: RPMI8226 myeloma viability, higher = more signal;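 note: cells grown under basal conditions without added stimulus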
[6] = basal HepG2 mitochondrial membrane potential changes, profiling panel, cell-based, JC-1 fluorescence, 24 h, 100 nL compound (AID 1167); settings: higher = more signal
[7] = basal 3T3-L1 adipocyte mitochondrial potential changes, profiling panel, cell-based, JC-1 fluorescence, 3T3-L1 adipocytes, 24 h, 100 nL compound (AID 1168); settings: JC-1 mitochondrial fluorescence, higher = more signal, called active from +8 up or from −8 down
[8] = basal RPMI8226 mitochondrial membrane potential changes, profiling panel, cell-based, JC-1 fluorescence, 24 h, 100 nL compound (AID 1169); settings: RPMI8226 myeloma, JC-1 mitochondrial potential fluorescence, higher = more signal
[9] = basal MM1S mitochondrial membrane potential changes, profiling panel, cell-based, JC-1 fluorescence, 24 h, 100 nL compound (AID 1170); settings: higher = more signal
[10] = A549 lung cancer cell viability effects, profiling panel, resazurin fluorescence, 24 h, PK04 Diversity Set (AID 1171); settings: higher = more signal, called active from +8 up or from −8 down
Note: test concentration not given here.

| Compound | z-score [1] | z-score [2] | z-score [3] | z-score [4] | z-score [5] | z-score [6] | z-score [7] | z-score [8] | z-score [9] | z-score [10] |
| --- | --- | --- | --- | --- | --- | --- | --- | --- | --- | --- |
| C=C(/C(=C/C[C@H](OC(C)=O)c1cccc(OCCO)c1)c1cnc2ccccc2c1)C(C)C | 0.336 | 0.811 | 0.0181 | -0.861 | 0.0738 | 1.28 | 0.224 (inactive) | 0.649 | -0.105 | 0.236 (inactive) |
| [N-]=[N+]=NCc1ccccc1C[C@@]1(C(=O)N2CCOCC2)N=C(c2ccc(OCCCO)cc2)O[C@@H]1c1ccccc1 | -1.99 | 1.69 | -1.7 | -3.43 | -4.4 | -0.801 | 0.86 (inactive) | -1.25 | -1.12 | -1.32 (inactive) |
| COc1ccccc1CN1C(=O)c2ccccc2[C@@]2(Cc3ccccc3N(CC(F)(F)F)C2=O)[C@@H]1c1ccc(CO)cc1 | -0.912 | -0.744 | 0.162 | 0.291 | -0.956 | -0.505 | -0.363 (inactive) | -0.0759 | -0.946 | -0.682 (inactive) |
| [N-]=[N+]=NCc1ccccc1C[C@@]1(C(=O)NCc2ccccc2)N=C(c2ccc(OCCCO)cc2)O[C@@H]1c1ccccc1N=[N+]=[N-] | 0.0629 | -1.67 | -0.236 | -2.78 | -3.5 | 0.917 | 0.898 (inactive) | -1.11 | -1.24 | -0.0617 (inactive) |
| COCCOC(=O)N1C(=O)[C@@]2(c3cc(C#Cc4ccc(OC)cc4)ccc31)[C@H](c1ccccc1OCCO)N1[C@H](c3ccccc3)[C@H](c3ccccc3)OC(=O)[C@H]1[C@@H]2C(=O)N1CCCCCCC1 | 0.161 | 1.62 | 1.19 | -0.248 | -0.584 | 0.591 | 3.46 (inactive) | -0.686 | -1.16 | 0.375 (inactive) |
| CCCCC=C[C@@H](NC(=O)c1ccc(-c2ccccc2)cc1)c1ccccc1 | -1.58 | -0.768 | -1.47 | -0.795 | -2.1 | -4.15 | 0.045 (inactive) | -0.741 | -0.819 | -0.305 (inactive) |
| C=CCC(OC(C)=O)[C@@H]1[C@@H](N(Cc2cc3ccccc3o2)C(=O)Cc2ccc(F)cc2)c2cc(OCCCO)ccc2N1C(=O)c1ccc2ccccc2c1 (stereo not given in full) | -0.0032 | -0.0993 | 1.93 | -0.915 | 0.0905 | 0.855 | 0.0661 (inactive) | -0.159 | 0.687 | 0.443 (inactive) |
| C=CCNC(=O)[C@H]1[C@@H]2C(=O)O[C@@H](c3ccccc3)[C@@H](c3ccccc3)N2[C@@H](c2ccc(O)cc2)[C@]12C(=O)N(C(=O)OCCOC)c1ccccc12 | -0.335 | 1.19 | -0.513 | -1.79 | -1.66 | -1.67 | 0.0113 (inactive) | -1.01 | 0.338 | -1.56 (inactive) |
| COC(=O)C1=CC(CCCO)=CC(C2CC2)N(C)C=C1C(=O)OC (stereo not given) | 2.6 | 0.435 | 1.45 | 0.828 | 2.02 | 0.63 | -0.757 (inactive) | -0.225 | -1.27 | -0.951 (inactive) |
| C=CCC(OC(C)=O)[C@@H]1[C@@H](N(Cc2cc3ccccc3o2)C(=O)c2ccc(-c3ccccc3)cc2)c2cc(OCCCO)ccc2N1C(=O)c1ccc2ccccc2c1 (stereo not given in full) | 0.48 | 1 | 0.063 | 0.532 | 0.299 | 1.81 | -1.11 (inactive) | 0.868 | 0.32 | 0.457 (inactive) |
| Cc1ccccc1C(O)C1C=CC2C(=O)N(C)C(=O)C2N1N(c1ccccc1)c1ccccc1 (stereo not given) | -0.665 | -1.41 | 0.655 | -0.967 | 0.0748 | 0.02 | -0.41 (inactive) | -0.217 | -0.41 | -0.191 (inactive) |
| [N-]=[N+]=Nc1ccccc1C[C@]1(C(N)=O)N=C(c2ccc(OCCCO)cc2)O[C@H]1c1ccccc1N=[N+]=[N-] | -1.47 | 1.32 | -1.84 | -2.29 | -3.48 | -1.04 | -0.981 (inactive) | -1.21 | -0.825 | -1.36 (inactive) |
| O=C1NC(=O)C2C1C=CC(C(O)c1ccco1)N2Nc1ccccn1 (stereo not given) | -0.291 | -0.0855 | -0.125 | -0.0456 | -0.529 | -1.33 | -0.688 (inactive) | 0.127 | -0.154 | -0.974 (inactive) |
| O=C1C[C@@](C(=O)NCCN2CCOCC2)(c2ccc([N+](=O)[O-])cc2)[C@@H](c2ccc(CO)cc2I)N1C1CCCCC1 | 0.465 | 0.267 | -0.696 | -1.55 | -0.764 | 2.87 | 0.264 (inactive) | -0.444 | 0.267 | 2.01 (inactive) |
| COc1ccc(CCNC(=O)[C@@]2(Sc3ccc(C)cc3)CC(=O)N(C3Cc4ccccc4C3)[C@@H]2c2ccc(CO)cc2)cc1 | -0.342 | 0.67 | -1.16 | -0.729 | -1.35 | -0.114 | -0.775 (inactive) | -0.608 | -0.885 | 0.358 (inactive) |
| O=C1OCC=C[C@H]2OC34C=CCN(Cc5ccccc5)C(=O)[C@H]3N(CCCCCCO)C(=O)[C@@H]4[C@@H]12 (stereo not given in full) | 0.131 | 0.98 | -0.246 | 1.62 | 0.659 | -0.1 | -0.173 (inactive) | -0.822 | -0.566 | 0.776 (inactive) |

| Compound | z-score [1] | z-score [2] | z-score [3] | z-score [4] | z-score [5] | z-score [6] | z-score [7] | z-score [8] | z-score [9] | z-score [10] |
| --- | --- | --- | --- | --- | --- | --- | --- | --- | --- | --- |
| C=CCC(OC(C)=O)[C@@H]1[C@@H](N(Cc2cccc3ccccc23)C(=O)c2cccc3ccccc23)c2cc(OCCCO)ccc2N1C(=O)c1ccc(-c2ccccc2)cc1 (stereo not given in full) | -0.545 | 0.511 | 0.571 | 0.425 | 0.0712 | 1.61 | -0.632 (inactive) | 0.72 | -0.177 | -0.227 (inactive) |
| CCOC(=O)C[C@H]1[C@H](OC(=O)c2cc3ccccc3oc2=O)[C@@H](NC(=O)c2ccc(-c3ccccc3)cc2)c2cc(OCCCO)ccc2N1C(=O)c1ccccc1 | 0.182 | 1.82 | 0.404 | 0.172 | -0.841 | 1.27 | -0.445 (inactive) | -0.337 | -0.595 | -1.1 (inactive) |
| CC(C)C(=C=CC[C@H](O)c1cccc(OCCO)c1)C[C@H](O)c1cc(Cl)cc(Cl)c1O | -0.105 | -0.903 | 0.142 | -1.67 | 0.205 | 0.00345 | 0.375 (inactive) | -0.527 | -0.826 | 1.01 (inactive) |
| CCCCO[C@H]1C[C@H]2C(I)=C[C@@H]1C(=O)[C@]21CO1 | -0.788 | -0.894 | -0.534 | -1.98 | -1.16 | -1.39 | -0.0178 (inactive) | 0.432 | -0.569 | 0.0651 (inactive) |
| CC(C)Cc1ccc(CN2CC[C@@H](NC(=O)Nc3ccccc3)C2)cc1 | -4.11 | -1.07 | -4.91 | -3.11 | -4.03 | -2.75 | 0.465 (inactive) | -1.11 | -3.26 | -2.79 (inactive) |
| COc1ccc([Si](C)(C)[C@H]2[C@H](CCn3cc([C@H](O)c4ccccc4)nn3)O[C@@]3(C(=O)N(Cc4ccc(N5C(=O)c6cccc7cccc5c67)cc4)c4ccccc43)[C@@H]2C)cc1 | 0.332 | -0.488 | 1.02 | -0.702 | -0.74 | 1.58 | -0.526 (inactive) | -0.296 | 0.516 | -1.26 (inactive) |
| CC[C@H]1C2=C3C(CC[C@H]4C(OCc5ccc(F)cc5C(F)(F)F)OC[C@](C)([C@@H]34)N(C(=O)OC(C)(C)C)C2)C(COC)C1COC (stereo not given in full) | -0.266 | -0.851 | 0.309 | 0.0661 | -0.307 | 1.38 | -0.159 (inactive) | -0.182 | -1.53 | -0.515 (inactive) |
| COC(=O)[C@@]1(Cc2ccc(OC)cc2)[C@@H]2C(=CC(=O)[C@H]2CC(=O)C(=O)N(C)C)CN1C(=O)c1ccccc1 | -1.85 | 0.271 | -1.12 | -2.29 | -4.37 | 0.607 | -0.283 (inactive) | -0.843 | -1.16 | -1.34 (inactive) |
| C=CC[C@]1(C(=O)O)COC(c2ccc(OCCCO)cc2)=N1 | 0.083 | -0.206 | -0.148 | -0.0046 | -0.571 | 0.0919 | 0.224 (inactive) | -0.0187 | -0.116 | -0.408 (inactive) |
| COc1cc2c(cc1OC)CN(C(=O)[C@@H]1[C@H]3C(=O)O[C@H](c4ccccc4)[C@H](c4ccccc4)N3[C@H](c3ccc(OCCO)cc3)[C@@]13C(=O)Nc1ccccc13)CC2 | 1.47 | 1.04 | 1.35 | 0.48 | 0.834 | -0.221 | 0.876 (inactive) | -0.592 | -1.17 | 0.319 (inactive) |
| C=CCN1C(=O)[C@@]2(CCS(=O)(=O)c3ccccc3)N=C(c3ccc(OCCCO)cc3)O[C@H]2c2ccccc21 | 0.0843 | 0.473 | 0.684 | -0.786 | -2.05 | -0.692 | 1.79 (inactive) | -0.995 | 0.0237 | -0.812 (inactive) |
| CCOC(=O)C1=CC[C@@H](c2ccccc2C(F)(F)F)N(S(=O)(=O)c2ccc(C)cc2)[C@H]1c1ccc(C#N)cc1 | -0.711 | -0.842 | -0.326 | -0.509 | -0.214 | -1.02 | -0.544 (inactive) | 0.801 | -0.81 | -0.035 (inactive) |
| COc1cc(CO)cc(I)c1O[C@H]1C=C(C(=O)NCCO)C[C@@H](NCc2ccc(F)cc2)[C@@H]1O | 0.56 | 0.385 | 2.22 | -2.35 | -0.456 | 0.871 | -0.389 (inactive) | -0.251 | -2.07 | -0.183 (inactive) |
| CC(C)(C)OC(=O)CC[C@]1(C(=O)NCc2ccccc2)N=C(c2ccc(OCCCO)cc2)O[C@H]1c1ccccc1CN=[N+]=[N-] | 0.858 | -0.0665 | 2.17 | -0.863 | 0.213 | 1.17 | 0.0993 (inactive) | -0.518 | -0.773 | -0.768 (inactive) |
| COC(=O)CCCCCCC(=O)Nc1ccc(NC(=O)CCCC[P+](c2ccccc2)(c2ccccc2)c2ccccc2)cc1 | -0.0008 | -0.297 | 0.67 | 0.134 | -0.268 | 1.58 | 1.03 (inactive) | -0.176 | -1.46 | 1.1 (inactive) |
| COCCCNC(=O)[C@]1(CCS(=O)(=O)c2ccccc2)N=C(c2ccc(OCCCO)cc2)O[C@@H]1c1ccccc1N=[N+]=[N-] | 0.76 | 0.108 | 0.683 | -1.41 | -0.311 | -0.0945 | -0.594 (inactive) | -0.986 | -0.754 | 0.265 (inactive) |
